Read-out in test [1]: NAD(P)H dehydrogenase [quinone] 1 (NQO1), NQO1 (gene 1728)
The experiment in a line: LTEA_HepaRG_NQO1: Life Technologies and Expression Analysis (LTEA) Assay for NAD(P)H dehydrogenase [quinone] 1 (NQO1) using HepaRG (AID 2283526). Conditions: mRNA level, 48 h; actives raise or lower the signal. Put shortly:
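qRT-PCR read-out (Fluidigm TaqMan), normalized to three housekeeping genes, after 48 h chemical exposure of HepaRG cells. Concentrations: eight points, top 100 uM, half-log steps, 0.5% DMSO vehicle. Gain or loss of signal fitted relative to DMSO.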

Read-out in test [2]: Nuclear factor erythroid 2-related factor 2 (Homo sapiens) (UniProt Q16236)
The experiment in a line: LTEA_HepaRG_NFE2L2: Life Technologies and Expression Analysis (LTEA) Assay for Nuclear factor erythroid 2-related factor 2 (NFE2L2) Transcription Factor using HepaRG (AID 2283527). As to conditions: mRNA level, 48 h; actives raise or lower the signal. Put shortly: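 Human liver HepaRG line treated in duplicate for 48 h with an eight-point series topping at 100 uM. Gene expression of NFE2L2 by qRT-PCR, bidirectionally fitted against the vehicle control.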

Read-out in test [3]: succinate dehydrogenase complex iron sulfur subunit B (SDHB), SDHB (gene 6390)
The experiment in a line: LTEA_HepaRG_SDHB: Life Technologies and Expression Analysis (LTEA) Assay for succinate dehydrogenase complex iron sulfur subunit B (SDHB) using HepaRG (AID 2283528). Conditions: mRNA level, 48 h; actives raise or lower the signal. The gist of the method: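 SDHB transcript level read by TaqMan qRT-PCR, housekeeping-normalised (ACTB, GAPDH, POLR2A), after 48 h chemical treatment of plated HepaRG cells; eight concentrations top 100 uM, half-log steps, 0.5% DMSO, duplicates; fitted both directions against DMSO.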

Read-out in test [4]: Signal transducer and activator of transcription 3 (Homo sapiens) (UniProt P40763)
In words: LTEA_HepaRG_STAT3: Life Technologies and Expression Analysis (LTEA) Assay for Signal transducer and activator of transcription (STAT3) using HepaRG (AID 2283529). As to conditions: mRNA level, 48 h; actives raise or lower the signal. Put shortly: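 In this transcriptional endpoint, HepaRG cultures receive test chemicals at up to 100 uM for 48 h, tested in duplicate. STAT3 mRNA is normalized to ACTB, GAPDH and POLR2A.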

Read-out in test [5]: solute carrier (SLCO1B1), SLCO1B1 (gene 10599)
The experiment in a line: LTEA_HepaRG_SLCO1B1: Life Technologies and Expression Analysis (LTEA) Assay for solute carrier (SLCO1B1) using HepaRG (AID 2283530). As to conditions: mRNA level, 48 h; actives raise or lower the signal. The gist of the method: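 SLCO1B1 transcript read by qRT-PCR (Fluidigm arrays), normalized to three housekeeping genes, after 48 h chemical exposure of HepaRG cells; bidirectional concentration-response fitting versus 0.5% DMSO baseline. Eight-point half-log series, maximum 100 uM.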

Read-out in test [6]: sulfotransferase 2A1 (SULT2A1), SULT2A1 (gene 6822)
The experiment in a line: LTEA_HepaRG_SULT2A1: Life Technologies and Expression Analysis (LTEA) Assay for sulfotransferase 2A1 (SULT2A1) using HepaRG (AID 2283531). As to conditions: mRNA level, 48 h; actives raise or lower the signal. Put shortly: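 HepaRG, 48 h chemical exposure, 8-pt half-log curve from 100 uM in 0.5% DMSO, duplicates. Readout: TaqMan qRT-PCR of SULT2A1 mRNA, housekeeping-normalized. Bidirectional fit vs DMSO baseline.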

Read-out in test [7]: Transforming Growth Factor (TGFA), TGFA (gene 7039)
The experiment in a line: LTEA_HepaRG_TGFA: Life Technologies and Expression Analysis (LTEA) Assay for Transforming Growth Factor (TGFA) using HepaRG (AID 2283532). As to conditions: mRNA level, 48 h; actives raise or lower the signal. The gist of the method:
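Gene expression of TGFA was quantified by qRT-PCR after human HepaRG cells were treated for 48 h with test chemicals (eight concentrations, highest 100 uM, 0.5% DMSO). Activity in either direction was fitted relative to DMSO.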

Read-out in test [8]: Transforming Growth Factor (TGFB1), TGFB1 (gene 7040)
In words: LTEA_HepaRG_TGFB1: Life Technologies and Expression Analysis (LTEA) Assay for Transforming Growth Factor (TGFB1) Transporter using HepaRG (AID 2283533). As to conditions: mRNA level, 48 h; actives raise or lower the signal. The gist of the method:
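qRT-PCR readout of TGFB1 transcript in HepaRG lysates, normalized to three housekeeping genes; gain or loss of signal fitted relative to 0.5% DMSO vehicle. Exposure: 48 h, 8-point curve from 100 uM, duplicate wells.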

Read-out in test [9]: TIMP1, TIMP1 (gene 7076)
The experiment in a line: LTEA_HepaRG_TIMP1: Life Technologies and Expression Analysis (LTEA) Assay for TIMP1 using HepaRG (AID 2283534). Conditions: mRNA level, 48 h; actives raise or lower the signal. The gist of the method: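 HepaRG, 48 h exposure, 8-pt half-log series from 100 uM in 0.5% DMSO, duplicates; TIMP1 transcript by Fluidigm qRT-PCR, housekeeping-normalized; bidirectional curve fit vs DMSO baseline.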

Read-out in test [10]: Tumor necrosis factor receptor 1 (TNFRSF1A), TNFRSF1A (gene 7132)
The experiment in a line: LTEA_HepaRG_TNFRSF1A: Life Technologies and Expression Analysis (LTEA) Assay for Tumor necrosis factor receptor 1 (TNFRSF1A) using HepaRG (AID 2283535). Conditions: mRNA level, 48 h; actives raise or lower the signal. Put shortly: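 HepaRG, 48 h plating then 48 h chemical exposure, serum-free induction media; 8-pt CRC from 100 uM, half-log, 0.5% DMSO vehicle, duplicates. Readout: TaqMan qRT-PCR (Fluidigm), housekeeping-gene normalized; bidirectional fit vs DMSO.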

Read-out in test [11]: Thyroid Hormone Responsive (THRSP), THRSP (gene 7069)
In words: LTEA_HepaRG_THRSP: Life Technologies and Expression Analysis (LTEA) Assay for Thyroid Hormone Responsive (THRSP) using HepaRG (AID 2283536). Conditions: mRNA level, 48 h; actives raise or lower the signal. The gist of the method: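 Cell model: human HepaRG, approx. 100,000 cells/well, 0.5% DMSO vehicle. Exposure lasts 48 h; phenobarbital 1 mM serves as induction positive control. Gene expression is measured by qRT-PCR against three endogenous control genes.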

Read-out in test [12]: Cellular tumor antigen p53 (Homo sapiens) (UniProt P04637)
The experiment in a line: LTEA_HepaRG_TP53: Life Technologies and Expression Analysis (LTEA) Assay for Tumor Protein P53 (TP53) using HepaRG (AID 2283537). As to conditions: mRNA level, 48 h; actives raise or lower the signal. Put shortly: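 TP53 transcript measured by qRT-PCR, normalized to three housekeeping genes, after 48 h treatment of human HepaRG cultures with chemicals from 100 uM downward in half-log steps (0.5% DMSO vehicle, serum-free induction medium). Up- or down-regulation fitted against DMSO.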

Read-out in test [13]: UDP glucuronosyltransferase (UGT1A1), UGT1A1 (gene 54658)
The experiment in a line: LTEA_HepaRG_UGT1A1: Life Technologies and Expression Analysis (LTEA) Assay for UDP glucuronosyltransferase (UGT1A1) using HepaRG (AID 2283538). Conditions: mRNA level, 48 h; actives raise or lower the signal. Put shortly: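 HepaRG, 48 h chemical exposure (top 100 uM, half-log 8-pt, 0.5% DMSO vehicle), duplicate wells; qRT-PCR (TaqMan, Fluidigm array) for UGT1A1 mRNA, housekeeping-normalized; bidirectional curve fit vs DMSO baseline.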

Read-out in test [14]: UDP glucuronosyltransferase (UGT1A6), UGT1A6 (gene 54578)
In words: LTEA_HepaRG_UGT1A6: Life Technologies and Expression Analysis (LTEA) Assay for UDP glucuronosyltransferase (UGT1A6) using HepaRG (AID 2283539). As to conditions: mRNA level, 48 h; actives raise or lower the signal. The gist of the method: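 qRT-PCR readout of UGT1A6 mRNA (normalized to ACTB/GAPDH/POLR2A) in differentiated HepaRG cells after 48 h chemical exposure; 8 concentrations, top 100 uM, half-log steps, 0.5% DMSO. Bidirectional curve fit relative to DMSO baseline.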

Read-out in test [15]: X-box binding protein 1 (XBP1), XBP1 (gene 7494)
The experiment in a line: LTEA_HepaRG_XBP1: Life Technologies and Expression Analysis (LTEA) Assay for X-box binding protein 1 (XBP1) using HepaRG (AID 2283540). Conditions: mRNA level, 48 h; actives raise or lower the signal. Put shortly:
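HepaRG, 48 h exposure, 8-pt half-log CRC top 100 uM, 0.5% DMSO vehicle, duplicates. Readout: TaqMan qRT-PCR of XBP1 mRNA, housekeeping-normalised (ACTB/GAPDH/POLR2A); bidirectional fit vs DMSO baseline.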

The nature of test [16]: LTEA_HepaRG_LDH_cytotoxicity: Cytotoxicity Assessment in the Life Technologies and Expression Analysis (LTEA) Assay (AID 2283563; active means hit-call score of the fitted dose curve at least 0.9, where 1 is the maximum). Put shortly: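 HepaRG (human liver line), 48 h exposure, 8-pt half-log series from 100 uM, 0.5% DMSO vehicle, duplicates. Read-out: LDH in spent medium. Positive-direction fit vs DMSO baseline.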
Test [17] has as its target Cellular tumor antigen p53 (Homo sapiens) (UniProt P04637). In words: TOX21_p53_BLA_p2_ratio: Tox21 HCT-116 p53 Agonism Beta-lactamase Assay, Ratio, Phase 2 (AID 2283592; active means hit-call score of the fitted dose curve at least 0.9, where 1 is the maximum). Put shortly: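 Readout: blue/green (460/530 nm) FRET emission ratio after 2 h CCF4-AM loading at room temperature, excitation 405 nm. HCT116 p53 bla cells, 16 h compound exposure at 37C, 5% CO2; agonist direction fitted against DMSO baseline.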

Test [18] can be described thus: TOX21_p53_BLA_p3_viability: Viability Assessment in the Tox21 HCT-116 p53 Agonism Beta-lactamase Assay, Phase 3 (AID 2283593; active means hit-call score of the fitted dose curve at least 0.9, where 1 is the maximum;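 further: cells exposed to compound for 16 h before reading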). Put shortly: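 HCT-116 cells (4000/well) rested 5 h at 37C, then got DMSO compounds by pin tool (217-fold dilution) for 16 h at 37C, 5% CO2. After the bla read, CellTiter-Glo was added and luminescence read at 30 min, room temperature.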

Test [19] is described as follows: TOX21_p53_BLA_p2_viability: Viability Assessment in the Tox21 HCT-116 p53 Agonism Beta-lactamase Assay, Phase 2 (AID 2283591; active means hit-call score of the fitted dose curve at least 0.9, where 1 is the maximum;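 further: actives lower the ATP signal meaning cytotoxicity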). The gist of the method:
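HCT-116 p53-bla cells (4000/well) rested 5 h at 37C, then received compounds in DMSO (217-fold dilution) for 16 h at 37C, 5% CO2. After the CCF4 read, CellTiter-Glo was added; ATP luminescence was read after 30 min at room temperature.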

Structures are written as SMILES. Results filed as inconclusive are left out. Activity calls are given as the source filed them. How the source made its calls, unless noted: active means hit-call score of the fitted dose curve at least 0.9, where 1 is the maximum; inactive means score below 0.9.

Chain of Signal transducer and activator of transcription 3 (Homo sapiens) (P40763 whole entry, looked up): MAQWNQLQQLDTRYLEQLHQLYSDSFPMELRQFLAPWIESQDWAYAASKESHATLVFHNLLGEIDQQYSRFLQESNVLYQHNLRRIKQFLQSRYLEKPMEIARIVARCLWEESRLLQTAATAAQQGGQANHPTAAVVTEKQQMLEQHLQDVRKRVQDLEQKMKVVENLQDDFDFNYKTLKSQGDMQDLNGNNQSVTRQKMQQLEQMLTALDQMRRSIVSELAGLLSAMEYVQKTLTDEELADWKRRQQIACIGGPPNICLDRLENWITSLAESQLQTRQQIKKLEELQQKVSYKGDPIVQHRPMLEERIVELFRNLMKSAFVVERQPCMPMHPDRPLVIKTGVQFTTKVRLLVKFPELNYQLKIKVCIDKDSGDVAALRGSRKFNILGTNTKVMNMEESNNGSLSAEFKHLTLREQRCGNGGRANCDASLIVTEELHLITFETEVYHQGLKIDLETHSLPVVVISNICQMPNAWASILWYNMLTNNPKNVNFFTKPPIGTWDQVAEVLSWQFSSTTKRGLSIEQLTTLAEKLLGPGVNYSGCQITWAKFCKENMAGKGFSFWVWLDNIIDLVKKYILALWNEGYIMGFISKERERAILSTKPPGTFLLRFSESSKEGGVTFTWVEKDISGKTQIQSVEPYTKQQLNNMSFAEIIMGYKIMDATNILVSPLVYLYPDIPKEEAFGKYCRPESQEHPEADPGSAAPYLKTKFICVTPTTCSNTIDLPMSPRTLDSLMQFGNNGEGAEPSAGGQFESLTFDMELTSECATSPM
Chain of Nuclear factor erythroid 2-related factor 2 (Homo sapiens) (Q16236 whole entry, looked up): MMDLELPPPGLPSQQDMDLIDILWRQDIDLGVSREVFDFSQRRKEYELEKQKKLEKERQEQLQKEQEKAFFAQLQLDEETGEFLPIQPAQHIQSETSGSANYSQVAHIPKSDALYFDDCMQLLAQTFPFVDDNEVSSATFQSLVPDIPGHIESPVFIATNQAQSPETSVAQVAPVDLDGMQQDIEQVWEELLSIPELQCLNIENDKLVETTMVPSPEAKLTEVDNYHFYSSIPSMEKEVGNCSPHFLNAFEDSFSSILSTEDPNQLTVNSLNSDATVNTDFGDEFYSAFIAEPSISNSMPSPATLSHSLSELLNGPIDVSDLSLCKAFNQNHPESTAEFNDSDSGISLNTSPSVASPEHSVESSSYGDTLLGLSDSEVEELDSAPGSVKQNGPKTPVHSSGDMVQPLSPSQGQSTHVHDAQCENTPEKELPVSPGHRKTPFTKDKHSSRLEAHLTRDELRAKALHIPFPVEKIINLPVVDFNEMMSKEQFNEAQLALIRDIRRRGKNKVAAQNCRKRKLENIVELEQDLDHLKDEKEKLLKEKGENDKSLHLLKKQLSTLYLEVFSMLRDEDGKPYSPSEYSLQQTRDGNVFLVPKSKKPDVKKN
Chain of Cellular tumor antigen p53 (Homo sapiens) (P04637 whole entry, looked up): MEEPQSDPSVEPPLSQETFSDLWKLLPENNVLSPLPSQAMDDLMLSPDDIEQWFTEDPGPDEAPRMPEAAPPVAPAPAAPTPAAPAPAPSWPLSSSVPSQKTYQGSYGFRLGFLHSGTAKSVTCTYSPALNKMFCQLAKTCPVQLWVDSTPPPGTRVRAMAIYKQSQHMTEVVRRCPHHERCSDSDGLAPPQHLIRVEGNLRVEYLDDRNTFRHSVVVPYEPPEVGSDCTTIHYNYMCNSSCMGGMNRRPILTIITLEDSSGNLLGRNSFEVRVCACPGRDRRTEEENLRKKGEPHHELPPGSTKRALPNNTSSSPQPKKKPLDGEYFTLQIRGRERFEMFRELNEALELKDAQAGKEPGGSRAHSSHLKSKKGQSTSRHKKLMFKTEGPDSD

On to `CCCCN(CC)c1c([N+](=O)[O-])cc(C(F)(F)F)cc1[N+](=O)[O-]`, for which the result in test [1], in test [2], in [3], in [4], in test [5] and in test [6] was inactive. For the same compound, the result in test [7], in test [8], in test [9], in test [10], in test [11] and in test [12] was inactive. For the same compound, the result in [14], in test [15], in [16], in [17] and in test [18] was inactive. Further, the AC50 (usually the concentration at which the activity in the assay is half-maximal) in test [13] was 32.2 µM (active).

Take `CC(C)[C@H](C(=O)O[C@H](C#N)c1cccc(Oc2ccccc2)c1)c1ccc(Cl)cc1`: the compound was called inactive in test [1], in [2], in test [3], in test [4], in test [5] and in [6]. In addition, the compound was called inactive in [7], in test [8], in test [9], in test [10], in test [11] and in test [12]. Moreover, the result in test [14], in [15], in [16], in test [17] and in test [18] was inactive. For the same compound, the AC50 in test [13] is 23.8 µM (active).

Regarding `CN(C)NC(=O)CCC(=O)O`, the call in test [1], in test [2], in [3], in test [4], in [5] and in [6] was inactive. Besides, the compound was classed as inactive in [7], in [8], in test [9], in [10], in test [11] and in [12]. The compound was called inactive in [13], in test [14], in test [15], in [16], in test [19] and in test [17]. For the same compound, the outcome in test [18] was inactive.

Consider `CCc1cccc(CC)c1N(COC)C(=O)CCl`, for which the result in [1], in test [2], in [3], in test [4], in [5] and in [6] was inactive. The call in test [7], in test [8], in [9], in test [10], in [11] and in test [14] was inactive. Besides, the outcome in test [15] and in test [16] was inactive. Moreover, the AC50 in [13] was 66.5 µM (active).

These data come from PubChem BioAssay (EPA / NIEHS).
